Assay outcomes (PubChem)
TDP1 block = TDP1 (human) enzyme inhibition. Q9NUW8. recombinant TDP1, AlphaScreen DNA substrate cleavage. Potency, µM (doses to about 130 µM), for the others: at the highest dose activity change, negative = inhibition, actives largely listed as inhibitors. 350,000 compounds, 0.28% hits; also: nearly all actives have a fitted effect of over 40% in size
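Compounds were preincubated with Tdp1 (1 nM final) for 15 min at room temperature before substrate (15 nM final) started a 5 min reaction; beads (10 ug/ml final) were then added for 10 min before AlphaScreen detection.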
RECQ1 inh-1 = RECQ1 (human) helicase inhibition. P46063. RECQ1 DNA unwinding, red fluorescence kinetic read. Potency, µM (doses to about 57.3 µM), without a hit: at the top dose activity, negative = inhibition, actives largely listed as inhibitors. 240,000 compounds, 0.54% hits. AID 2549;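 also: plate controls were vehicle for no effect and no enzyme for full effect; nearly all actives have a fitted effect of over 30% in size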
Target sequence (P46063 whole entry, looked up): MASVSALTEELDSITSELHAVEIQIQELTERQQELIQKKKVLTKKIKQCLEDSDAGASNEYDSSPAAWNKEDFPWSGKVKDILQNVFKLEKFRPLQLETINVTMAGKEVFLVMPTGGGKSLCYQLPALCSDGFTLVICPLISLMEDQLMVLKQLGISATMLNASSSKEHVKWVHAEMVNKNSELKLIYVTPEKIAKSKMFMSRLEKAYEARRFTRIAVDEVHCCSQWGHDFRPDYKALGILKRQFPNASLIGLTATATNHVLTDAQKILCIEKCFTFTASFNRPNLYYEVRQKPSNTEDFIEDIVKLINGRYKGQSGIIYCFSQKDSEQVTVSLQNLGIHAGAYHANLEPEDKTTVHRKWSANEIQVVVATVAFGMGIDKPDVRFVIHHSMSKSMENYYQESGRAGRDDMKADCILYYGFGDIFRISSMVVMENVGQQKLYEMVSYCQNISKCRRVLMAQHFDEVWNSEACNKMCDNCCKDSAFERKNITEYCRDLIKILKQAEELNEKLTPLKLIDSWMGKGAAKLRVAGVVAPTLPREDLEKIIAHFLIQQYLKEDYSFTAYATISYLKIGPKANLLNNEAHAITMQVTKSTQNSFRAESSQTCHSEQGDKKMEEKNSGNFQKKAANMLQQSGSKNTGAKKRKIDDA
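50 nM RECQ1T1 preincubated 15 min with compound in Tris pH 8.0 buffer with MgCl2, DTT, Tween-20 and 2.5 ug/ml poly(dI-dC); started with 200 nM TAMRA/BHQ-2 forked duplex and 2 mM ATP. Unwinding read as fluorescence (525/598 nm), two reads 2 h apart.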
L3MBTL1 inh = blocks human L3MBTL1 | Q9Y468 | AlphaScreen L3MBTL1–H3K9me1 peptide binding | Potency, µM (doses to about 57.1 µM), inactives show at the highest dose activity, negative = inhibition, actives largely listed as inhibitors | 230,000 compounds, 0.66% hits; also: nearly all actives have a fitted effect of over 60% in size
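L3MBTL1 50 nM + b-AHA-H3(1-15)K9me1 75 nM, 30 min RT; compound added, 30 min RT; streptavidin donor/Ni-chelate acceptor beads 10 ug/mL each final, 30 min RT dark; AlphaScreen read.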
BLM inh = Bloom syndrome helicase (human) inhibition | AID 2528 | Potency, µM (doses to about 56.1 µM), for inactives: at the highest dose activity change, negative = inhibition, usual class: inhibitors | 350,000 compounds, 0.2% hits | P54132 | recombinant BLM DNA unwinding, fluorescence dequenching;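 also: plate controls were vehicle for no effect and no enzyme for full effect; nearly all actives have a fitted effect of over 35% in size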
JMJD2E inh = blocks human JMJD2E demethylase activity. B2RXH2. JMJD2E catalytic domain, FDH-coupled NADH fluorescence (FDH is formaldehyde dehydrogenase). Potency, µM (doses to about 57.1 µM), for inactives: at the top dose activity change, negative = inhibition, usual class: inhibitors. 230,000 compounds, 1.6% hits. AID 2147; active = well fitted inhibition curve with a large enough effect, not every such curve was filed as active; inconclusive = small, poorly fitted or top-dose-only effect, or another doubt; inactive = no such curve, though single readings can be large or run the other way;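 also: 0% = wells with enzyme and -100% = buffer wells without enzyme; nearly all actives have a fitted effect of over 50% in size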
APE1 inh = APE1 (human) endonuclease inhibition. P27695. recombinant APE1, TAMRA/BHQ-2 abasic DNA cleavage fluorescence. Potency, µM (highest dose often 65.8 µM), for inactives: at the top dose activity change, negative = inhibition, hits mostly inhibitors. 350,000 compounds, 0.35% hits;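 also: plate controls were vehicle for no effect and reference inhibitor for full effect; nearly all actives have a fitted effect of over 55% in size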
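APE1 at 0.75 nM preincubated 15 min at room temperature with compound. Reaction then started with 50 nM double-stranded THF-abasic substrate labelled with TAMRA/BHQ-2, and 525/598 nm fluorescence read kinetically. Activity taken as third-minus-first read difference, normalized to DMSO and NSC13755 controls.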
RECQ1 inh conf = confirmation of human RECQ1 helicase inhibitors | shares compounds with RECQ1 inh-1 | RECQ1 helicase DNA unwinding, fluorescence | Potency, µM (top dose mostly 229 µM), for inactives: at the highest dose activity change, negative = inhibition, usual class: inhibitors | 610 compounds, 28% hits | AID 2708; also: nearly all actives have a fitted effect of over 45% in size
RECQ1 ADP FP = displaces ADP in a fluorescence polarization counter-screen for RECQ1 hits; shares compounds with RECQ1 inh-1; ADP fluorescence polarization displacement counterscreen; Potency, µM (titrated, usually from 228 µM), without a hit: at the highest dose activity change, negative = inhibition, actives largely listed as inhibitors; 530 compounds, 27% hits; AID 2711; also: nearly all actives have a fitted effect of over 45% in size
RECQ1 inh-2 = blocks human RECQ1 DNA unwinding; shares compounds with RECQ1 inh-1; recombinant RECQ1 DNA unwinding, red fluorescence; Potency, µM (top dose mostly 119 µM), for the others: top-dose activity, negative = inhibition, most hits filed as inhibitors; 1,100 compounds, 15% hits; AID 504841; also: nearly all actives have a fitted effect of over 50% in size
Starred values were filed as active, the others as inactive; [ ] = another dose, or the depositor's remark. Many of the other results were omitted from the sample, so hits are more common in it than they were. Unless noted, calls follow the shape of the dose curve; as a rule, active = well fitted curve in the direction sought with a large enough effect; inconclusive = small, poorly fitted or top-dose-only effect, or another doubt; inactive = no such curve, though single readings can be large; an effect the other way counts as inactive or inconclusive. Unless noted, % is scaled to controls: 0 for no effect and ±100 for the full control effect; potency is read from the fitted curve at half-maximal effect.

How did C=CCn1c(SCC(=O)NCC2CCCO2)nc2scc(-c3ccco3)c2c1=O (stereo not given) do in these assays?
TDP1 block: 50.1µM*; RECQ1 inh-1: inconclusive; L3MBTL1 inh: inconclusive; BLM inh: -23.2%; JMJD2E inh: 1.0%; APE1 inh: inconclusive; RECQ1 inh-2: inconclusive

How did CCN(CC)C(=O)c1cn(CCC#N)nc1-c1ccc(F)cc1 do in these assays?
TDP1 block: 0.0%; RECQ1 inh-1: 39.8µM*; BLM inh: -0.3%; JMJD2E inh: 5.7%; APE1 inh: inconclusive; RECQ1 inh-2: 3.1%

Results for CC1(C2CC2)NC(=O)N(CC(=O)NCc2ccc(Cl)cc2Cl)C1=O (stereo not given) ?
TDP1 block: 2.4%; L3MBTL1 inh: 3.3%; APE1 inh: -9.4%

Results for Clc1ccc(-n2cnnn2)cc1 ?
TDP1 block: 5.2%; RECQ1 inh-1: -4.5%; L3MBTL1 inh: 9.2%; BLM inh: -3.4%; JMJD2E inh: -4.8%; APE1 inh: -2.2%

Results for CCOc1cccc(C(=O)N(Cc2ccc(CC)cc2)C2CCS(=O)(=O)C2)c1 (stereo not given) ?
TDP1 block: -1.1%; BLM inh: 3.0%

Results for O=c1cc(CSc2ccc(Cl)cc2)[nH]c2[nH]n(-c3ccccc3)c(=O)c12 ?
RECQ1 inh-1: inconclusive; L3MBTL1 inh: inconclusive; BLM inh: -16.4%; JMJD2E inh: -3.9%; APE1 inh: -8.8%; RECQ1 inh-2: -4.6%

Results for COc1ccc(N2CCN(C(=O)c3ccc4c(=O)n(CCc5ccc(OC)c(OC)c5)c(=O)[nH]c4c3)CC2)cc1 ?
TDP1 block: 8.0%; RECQ1 inh-1: -12.8%; BLM inh: -7.4%; JMJD2E inh: 9.8%; APE1 inh: 9.8%; RECQ1 inh conf: 6.0%; RECQ1 ADP FP: inconclusive

Results for CCc1nnc(NC(=O)c2sc3nc4c(cc3c2N)CCCCC4)s1 ?
TDP1 block: 0.0%; RECQ1 inh-1: -3.8%; L3MBTL1 inh: 4.1%; BLM inh: -6.1%; JMJD2E inh: inconclusive; APE1 inh: -5.2%

Results for O=C(O)c1cc(-c2ccc(/C=C3/SC(=S)N(Cc4ccccc4)C3=O)o2)ccc1Cl ?
RECQ1 inh-1: 6.31µM*; BLM inh: -8.3%; JMJD2E inh: 4.9%; APE1 inh: inconclusive; RECQ1 inh conf: inconclusive

How did COc1ccc(-n2nc(C(=O)O)c3csc(N)c3c2=O)cc1 do in these assays?
TDP1 block: -14.1%

How did C#CCOCCOCCOCCNc1nc(N2CCN(C(=O)[C@H](CCC(=O)O)n3cc(C(N)Cc4ccc(O)cc4)nn3)CC2)nc(N2CCN(C(=O)[C@H](Cc3cc4ccccc4[nH]3)n3cc(C(N)[C@H](C)CC)nn3)CC2)n1 (stereo not given in full) do in these assays?
TDP1 block: 6.4%; RECQ1 inh-1: -10.6%; L3MBTL1 inh: inconclusive; BLM inh: -8.6%; JMJD2E inh: -4.8%; APE1 inh: 1.5%

How did CC(=O)Nc1ccc2c(c1)C(C)(C)C(C)N2C (stereo not given) do in these assays?
TDP1 block: 5.8%; RECQ1 inh-1: 35.5µM*; BLM inh: -7.6%; JMJD2E inh: -5.8%; APE1 inh: inconclusive; RECQ1 inh-2: 79.4µM*

What do the screens show for `N#CN1CCC(NC(=O)c2cccc(F)c2)CC1`?
TDP1 block: -1.0%

What do the screens show for `Cc1c(C2=CCN(S(=O)(=O)c3ccc(Br)cc3)CC2)c2ccccc2n1C`?
TDP1 block: 3.1%; RECQ1 inh-1: 35.5µM*; L3MBTL1 inh: -6.3%; BLM inh: -2.9%; JMJD2E inh: 15.8µM*; APE1 inh: -4.2%; RECQ1 inh conf: 50.1µM*; RECQ1 inh-2: 44.7µM*

Results for Clc1ccccc1-c1nnc2sc(C3COc4ccccc4O3)nn12 (stereo not given) ?
TDP1 block: 2.1%; RECQ1 inh-1: 4.47µM*; L3MBTL1 inh: -8.5%; BLM inh: -8.4%; JMJD2E inh: 6.9%; APE1 inh: 4.8%; RECQ1 inh conf: -12.9%[114 µM]; RECQ1 ADP FP: inconclusive; RECQ1 inh-2: -19.1%

Results for O=C(N/N=C/c1ccccc1F)c1cccc2ccccc12 ?
BLM inh: -1.8%; APE1 inh: 5.5%

Results for COC(=O)c1cc2c(-c3ccccc3)cc3ccccn3c-2c1C(=O)OC ?
TDP1 block: 10.5%; RECQ1 inh-1: inconclusive; BLM inh: -17.1%; JMJD2E inh: -0.8%; APE1 inh: -5.0%; RECQ1 inh-2: 79.4µM*

What do the screens show for `O=S(=O)(Nc1nc2ccccc2nc1Nc1cccc(S(=O)(=O)N2CCCCC2)c1)c1ccccc1`?
TDP1 block: 5.5%; RECQ1 inh-1: inconclusive; L3MBTL1 inh: 3.4%; BLM inh: -19.3%; JMJD2E inh: inconclusive; APE1 inh: -5.6%; RECQ1 inh-2: inconclusive

How did CCc1nnc(NC(=O)c2sc3nc4c(cc3c2N)CCCCCC4)s1 do in these assays?
TDP1 block: 50.1µM*; RECQ1 inh-1: inconclusive; L3MBTL1 inh: inconclusive; BLM inh: -21.1%; JMJD2E inh: inconclusive; APE1 inh: 0.6%; RECQ1 inh-2: inconclusive

What do the screens show for `CC(=O)OC1CCC2C3CCc4cc(O)ccc4C3CCC12C` (stereo not given)?
TDP1 block: 2.8%[56.1 µM]; RECQ1 inh-1: 15.8µM*; BLM inh: 1.9%; JMJD2E inh: -16.4%; RECQ1 inh conf: 8.9%; RECQ1 ADP FP: 8.91µM*

Results for COc1ccc(S(=O)Cc2ccc(C(=O)NC3CC3)o2)cc1 (stereo not given) ?
TDP1 block: 1.0%; BLM inh: 2.0%; APE1 inh: -6.6%

How did CC1(C(=O)O)CCC2(C)CCC3(C)C(=CC(=O)C4C5(C)CCC(O)C(C)(C)C5CCC43C)C2C1 (stereo not given) do in these assays?
BLM inh: 1.1%

What do the screens show for `C=CC[C@@H]1C=C[C@H](O/N=C/c2ccc(C(=O)N3[C@H](c4ccc(C)cc4)[C@@H](C)CC[C@H]3C(=O)OC)cc2)[C@@H](CO)O1`?
TDP1 block: 3.9%; RECQ1 inh-1: inconclusive; L3MBTL1 inh: -12.2%; BLM inh: -10.5%; JMJD2E inh: -13.3%; APE1 inh: 2.5%; RECQ1 inh-2: -16.5%
